Here are results for five molecules from PubChem BioAssay.

Calls of active or inactive are those of the source.

In test [1] the test system is Human papillomavirus type 1a protein E7 (residues 44-93). The test can be described thus: small molecules binding HPV E7 44-93 – biochemical, small-molecule microarray, residues 44-93, 635 nm fluorescence, primary screen (AID 1108).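 Further: E7 fragment applied at 1 µg/mL in TBST for 1 h at 4 C; score combines spot fluorescence with its signal to noise ratio.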 To be noted: fluorescence 635 nm, higher = more signal.
Test [2] is described as follows: hepatitis C replication reporter changes, two-sided – Huh7 cells, luciferase reporter, HCV replication inhibitor project, primary screen (AID 1109).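 Further: huh7 hepatoma cells harbouring a luciferase neomycin HCV replicon reporter; luciferase luminescence as measure of HCV replicon replication; test concentration not given here.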 The note with it: Huh7 HCV replicon luciferase reporter, 48 h; higher = more signal.
Test [3] has as its target Left-right determination factor 2 (Homo sapiens) (UniProt O00292). Nature of the test: small molecules binding LEFTY2 protein – biochemical, small-molecule microarray, 635 nm fluorescence scan, primary screen (AID 1110). The note with it: higher = more signal.
Test [4] deals with Calmodulin-1 (Homo sapiens) (UniProt P0DP23). The test can be described thus: small molecules binding calmodulin-1 with EGTA – biochemical, small-molecule microarray, Cy5-labelled CALM1, profiling panel (AID 1111).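 Further: labelled calmodulin applied in Tris saline Tween buffer holding calcium plus EGTA and DTT.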 The note with it: Cy5-CALM1 binding fluorescence, higher = more signal.
For test [5] the target is unchanged. Nature of the test: small molecules binding Ca-loaded calmodulin-1 – biochemical, small-molecule microarray, Cy5-labelled CALM1, plus calcium, artefact control for SMM control-protein annotation, profiling panel (AID 1112).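 Further: score merges spot fluorescence with signal to noise from triplicate slides.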 To be noted: Cy5-CALM1 binding fluorescence, higher = more signal.
Test [6] is described as follows: probe aWnt5a binding to arrayed compounds – biochemical, biotinylated probe, 635/667 nm fluorescence, primary screen (AID 1113).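 Further: score merges 667 nm fluorescence intensity with signal-to-noise per printed feature.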 The note with it: small-molecule microarray, higher = more signal.
Test [7] can be described thus: probe aShh binding to arrayed compounds – biochemical, biotinylated probe, 635/667 nm fluorescence, primary screen (AID 1114).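 Further: probe is biotin-labelled aShh protein from a stem cell growth factor screen; measures binding of labelled protein to compounds printed on the slide; score merges feature fluorescence at 667 nm with signal-to-noise.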 To be noted: small-molecule microarray, higher = more signal.
A short description of test [8]: probe aNog binding to arrayed compounds – biochemical, biotinylated probe, 635/667 nm fluorescence, primary screen (AID 1115).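 Further: probe is biotinylated aNog protein used at 0.15 µg/mL for 1 h at 4 C; z-score combines 667 nm fluorescence of each spot with its signal to noise.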 To be noted: small-molecule microarray, higher = more signal.
Test [9] concerns the target Torsin-1A-interacting protein 1 (Homo sapiens) (UniProt Q5JTV8). Nature of the test: compound microarray binding of lysate hLAP1 – cell lysate, small-molecule microarray, COS7 lysate, 635/667 nm fluorescence, primary screen (AID 1116). The note with it: 635 nm fluorescence, higher = more signal.
Test [10] deals with Alpha-bungarotoxin (Bungarus multicinctus) (UniProt P60615). Nature of the test: compounds binding labelled alpha-BTX control protein – biochemical, small-molecule microarray, Alexa647 label, 635/667 nm fluorescence, artefact control for SMM control protein annotation, profiling panel (AID 1117). The note with it: alpha-BTX-A647 binding fluorescence, higher = more signal.
Chain of Alpha-bungarotoxin (Bungarus multicinctus) (P60615 whole entry, looked up): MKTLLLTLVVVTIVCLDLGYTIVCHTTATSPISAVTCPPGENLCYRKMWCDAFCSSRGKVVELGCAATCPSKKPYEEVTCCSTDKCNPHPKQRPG
In another test the target is Albumin (Bos taurus) (UniProt P02769). The test can be described thus: compounds binding labelled BSA control protein – biochemical, small-molecule microarray, Alexa647 label, 635/667 nm fluorescence, artefact control for SMM control protein annotation, profiling panel (AID 1118).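 Further: score merges 667 nm emission intensity and signal-to-noise per printed compound spot.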 To be noted: BSA-A647 binding, fluorescence 635 nm, higher = more signal.
Chain of Albumin (Bos taurus) (P02769 whole entry, looked up): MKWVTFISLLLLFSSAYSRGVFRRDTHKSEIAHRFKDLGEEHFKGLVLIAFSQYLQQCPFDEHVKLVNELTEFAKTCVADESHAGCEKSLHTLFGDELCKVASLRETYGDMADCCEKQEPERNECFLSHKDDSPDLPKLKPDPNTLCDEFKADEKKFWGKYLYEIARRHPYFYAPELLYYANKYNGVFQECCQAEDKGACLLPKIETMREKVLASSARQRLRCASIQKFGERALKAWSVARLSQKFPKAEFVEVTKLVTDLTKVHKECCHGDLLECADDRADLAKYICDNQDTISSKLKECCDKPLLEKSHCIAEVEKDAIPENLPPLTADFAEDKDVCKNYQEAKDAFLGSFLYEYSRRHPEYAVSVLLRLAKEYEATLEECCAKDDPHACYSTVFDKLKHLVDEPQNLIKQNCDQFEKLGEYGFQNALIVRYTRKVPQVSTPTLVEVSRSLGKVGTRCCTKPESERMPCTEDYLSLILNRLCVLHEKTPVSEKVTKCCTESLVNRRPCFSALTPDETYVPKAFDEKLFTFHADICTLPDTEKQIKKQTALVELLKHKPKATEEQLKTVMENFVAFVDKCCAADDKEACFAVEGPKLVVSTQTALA
Test [11] in a line: probe aXIP binding to arrayed compounds – biochemical, NeuroSMM set, 635/667 nm fluorescence, primary screen (AID 1119).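 Further: probe is the protein aXip251-270 applied at 1 µg/mL to compound-printed slides; binding of probe to printed compounds measured as 667 nm fluorescence plus signal to noise.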 The note with it: small-molecule microarray, higher = more signal, called active from +8 up or from −8 down.
A short description of test [12]: probe aNOTCH3 binding on compound microarray – biochemical, small-molecule microarray, 635/667 nm fluorescence, primary screen (AID 1120).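 Further: probe is a biotin-tagged antibody raised against NOTCH3 rather than NOTCH3 protein; score merges spot fluorescence near 667 nm with spot signal to noise.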 The note with it: higher = more signal.
Test [13] is described as follows: probe aNOTCH2 binding on compound microarray – biochemical, small-molecule microarray, 635/667 nm fluorescence, primary screen (AID 1121).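 Further: score merges feature fluorescence read at 667 nm with its signal to noise.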 The note with it: higher = more signal.
Test [14] deals with Carbonic anhydrase 2 (Homo sapiens) (UniProt P00918). Nature of the test: compounds binding carbonic anhydrase 2 – biochemical, small-molecule microarray, Alexa647-labelled CAII, profiling panel (AID 1122). To be noted: CAII-A647 binding fluorescence, higher = more signal.
Test [15] in a line: COS7 lysate on small-molecule microarray, probe aHis, 635 nm (AID 1123).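 Further: z-score combines 667nm fluorescence intensity with signal-to-noise per printed compound spot.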 The note with it: COS7 cell lysate, fluorescence, higher = more signal.
Test [16] can be described thus: probe aLAP1 signal on lysate-treated microarray – cell lysate, small-molecule microarray, COS7 lysate, primary screen (AID 1124).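 Further: lysate comes from COS7 cells expressing LAP1 and is applied at 0.3 µg/mL; score merges spot fluorescence near 667 nm with signal-to-noise over triplicate slides.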 To be noted: probe aLAP1, fluorescence, higher = more signal.
The test system of the next test is Sam68 (KHDRBS1). Nature of the test: compounds binding KHDRBS1 protein – biochemical, small-molecule microarray, 635 nm fluorescence, primary screen (AID 1125).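 Further: score merges 667 nm channel intensity with signal to noise over triplicate slides.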 The note with it: higher = more signal.
For test [17], the system named is Chordin-like protein 2 (CHRDL2). Nature of the test: compounds binding chordin-like 2 – biochemical, small-molecule microarray, 635 nm fluorescence, primary screen (AID 1126).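 Further: printed compound slides probed with Chrdl2 protein at 4 µg/mL for 1 h at 4 C; score merges 667 nm emission intensity with signal to noise over three replicate slides.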 The note with it: fluorescence 635 nm, higher = more signal.
The target of test [18] is Concanavalin-A (Canavalia ensiformis) (UniProt P02866). The test can be described thus: compounds binding concanavalin A lectin – biochemical, small-molecule microarray, Alexa647 label, 635 nm, artefact control for SMM control protein annotation, primary screen (AID 1127).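 Further: z combines 667 nm emission intensity with signal-to-noise across three replicate slides.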 The note with it: ConA-A647 binding fluorescence, higher = more signal.
Chain of Concanavalin-A (Canavalia ensiformis) (P02866 whole entry, looked up): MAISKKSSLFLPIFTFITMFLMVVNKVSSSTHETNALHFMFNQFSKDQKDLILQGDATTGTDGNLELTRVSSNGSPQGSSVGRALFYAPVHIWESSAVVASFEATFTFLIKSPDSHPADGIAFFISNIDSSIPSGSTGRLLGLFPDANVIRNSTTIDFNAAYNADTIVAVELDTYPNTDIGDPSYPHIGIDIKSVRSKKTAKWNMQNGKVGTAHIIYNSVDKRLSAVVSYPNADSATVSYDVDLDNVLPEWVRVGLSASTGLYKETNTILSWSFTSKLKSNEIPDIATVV

Chain of Left-right determination factor 2 (Homo sapiens) (O00292 whole entry, looked up): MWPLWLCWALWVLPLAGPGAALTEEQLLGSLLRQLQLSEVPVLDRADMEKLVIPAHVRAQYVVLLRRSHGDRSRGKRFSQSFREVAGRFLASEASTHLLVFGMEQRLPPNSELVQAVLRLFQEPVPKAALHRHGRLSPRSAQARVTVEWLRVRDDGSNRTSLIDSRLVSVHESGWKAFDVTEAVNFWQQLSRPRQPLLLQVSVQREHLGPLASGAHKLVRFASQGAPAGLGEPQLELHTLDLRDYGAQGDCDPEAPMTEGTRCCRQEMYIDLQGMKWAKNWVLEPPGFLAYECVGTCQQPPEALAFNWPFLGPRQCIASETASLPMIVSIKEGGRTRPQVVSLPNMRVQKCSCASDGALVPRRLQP
Chain of Torsin-1A-interacting protein 1 (Homo sapiens) (Q5JTV8 whole entry, looked up): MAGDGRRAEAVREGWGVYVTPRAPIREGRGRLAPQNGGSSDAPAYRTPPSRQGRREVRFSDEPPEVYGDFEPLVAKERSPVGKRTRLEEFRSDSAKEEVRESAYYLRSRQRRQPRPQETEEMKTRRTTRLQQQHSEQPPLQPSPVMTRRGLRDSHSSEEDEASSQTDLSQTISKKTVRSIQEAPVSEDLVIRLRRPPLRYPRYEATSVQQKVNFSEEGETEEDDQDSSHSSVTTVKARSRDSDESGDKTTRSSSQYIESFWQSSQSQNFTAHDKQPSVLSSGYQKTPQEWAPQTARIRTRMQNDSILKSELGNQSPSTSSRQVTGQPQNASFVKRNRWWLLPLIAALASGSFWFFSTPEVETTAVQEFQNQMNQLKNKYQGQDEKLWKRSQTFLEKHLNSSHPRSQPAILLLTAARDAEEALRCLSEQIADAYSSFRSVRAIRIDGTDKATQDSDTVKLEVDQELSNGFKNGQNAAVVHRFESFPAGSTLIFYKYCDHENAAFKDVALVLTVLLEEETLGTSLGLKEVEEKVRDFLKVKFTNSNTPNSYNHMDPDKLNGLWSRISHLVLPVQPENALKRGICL

On to `[N-]=[N+]=Nc1ccccc1[C@@H]1OC(c2ccc(OCCCO)cc2)=N[C@]1(CCS(=O)(=O)c1ccccc1)C(=O)NCc1ccccc1`, for which the composite z-score was 1.41 in test [1]; 0.343 in test [3]; 2.03 in [4]; 0.603 in test [5]; 0.0338 in test [6]; 0.0469 in [7]. Further, the composite z-score came out at 1.6 in test [8]; 2.15 in [9]; 1.9 in test [10]; 0.976 in the test with Albumin (Bos taurus); 0.752 in test [12]; 0.38 in test [13]. For the same molecule, the composite z-score in test [14] was 0.749; in test [15], 2.86; in test [16], 0.48; with Sam68 (KHDRBS1), 1.29; in test [17], -0.612; in [18] it was 1.11. In test [2], this molecule yielded a z-score of 0.0858. Further, the composite Z-score in test [11] was 1.08 (inactive).
Regarding `CC(C)CCC[C@@H](C)[C@H]1CC[C@@]2(C)C3=C(CC[C@]12C)[C@@]1(C)CC[C@H](OC(=O)c2ccc(N)cc2)C(C)(C)C1CC3` (stereo not given in full), the composite z-score was 0.609 in test [1]; 1.2 in test [3]; -0.137 in [4]; -0.674 in test [5]; -0.0545 in [6]; 0.768 in [7]. The composite z-score in test [8] is -0.427; in test [9], 0.282; in test [10], 0.0506; with Albumin (Bos taurus) it was 0.0881; in test [12], 0.0406; in test [13] it was -0.207. Also, the composite z-score in test [14] was 0.0778; in test [15] it was -0.221; in test [16], -0.252; in the test with Sam68 (KHDRBS1) it was 0.401; in test [17], 0.456; in [18], 0.462. In [2], this molecule yielded a z-score of 0.0533. Besides, the composite Z-score in test [11] is -0.196 (inactive).
Turning to `CCCC=C(CCC)[C@@H](NC(=O)Cc1ccccc1)c1ccc(C(=O)OC)cc1`, the composite z-score in test [1] was determined as 1.08; in test [3], 0.0461; in [4], 1.22; in [5], 0.499; in test [6], 0.748; in test [7], 2.15. Also, the composite z-score in test [8] is 1.79; in test [9] it was -0.481; in test [10], 1.66; with Albumin (Bos taurus), 0.506; in test [12], 0.934; in test [13] it was 0.0754. In addition, the composite z-score came to 0.405 in test [14]; 1.69 in test [15]; 0.615 in test [16]; 0.844 in the test with Sam68 (KHDRBS1); 0.549 in [17]; 0.31 in [18]. The same molecule came in with a z-score in [2] of -1.11. Besides, in [11], the composite Z-score was 0.0119 (inactive).
Regarding `CN1C(=O)C2C=CC(C(O)c3cccc4ccccc34)N(NC(=O)OC(C)(C)C)C2C1=O` (stereo not given), the composite z-score in [1] is 1.28; in [3], -0.22; in test [4], 2.49; in [5] it was 1.43; in [6], -0.0512; in [7], -0.0813. The composite z-score was -0.125 in test [8]; 2.66 in [9]; 1.19 in [10]; 1 in the test with Albumin (Bos taurus); 0.479 in [12]; 0.385 in test [13]. In addition, the composite z-score is 0.752 in test [14]; 2.95 in test [15]; 1.57 in [16]; 1.3 in the test on Sam68 (KHDRBS1); -0.705 in test [17]; 1.17 in [18]. Further, the z-score in test [2] is -0.602. Further, the composite Z-score in test [11] was 0.58 (inactive).
In the case of `O=C1NC(=O)C2C1C=CC(C(O)CCc1ccccc1)N2Nc1ccccn1` (stereo not given), the composite z-score was -0.574 in [1]; -0.0953 in test [3]; 0.901 in [4]; 0.569 in test [5]; -0.0445 in test [6]; -0.262 in [7]. The composite z-score in test [8] was -0.279; in test [9] it was 2.33; in [10], 0.67; in the test with Albumin (Bos taurus) it was 0.558; in test [12], -0.145; in test [13], -0.0116. Besides, the composite z-score in test [14] came out at 0.894; in test [15] it was 1.02; in [16], 1.59; in the test with Sam68 (KHDRBS1) it was 0.438; in test [17], 0.0374; in test [18], 0.891. The molecule further registered a z-score in [2] of 0.204. Moreover, the composite Z-score in [11] is 1.62 (inactive).
